Measurements from the supplement of paper PMC11732987, “Enantioselective OTUD7B fragment discovery through chemoproteomics screening and high-throughput optimisation” (Communications Chemistry, 2025).

Tests used:
Test in all cases: log2 ratio of Biotin-Ahx-Ub-VS probe labelling (fragment/DMSO); higher = less target engagement (more negative = stronger competition), active = hit call of the paper (q ≤ 0.05, log2 ratio ≤ -1)
Settings in all cases: compound concentration: 200 uM; treatment time: 3 h
USP34 = USP34 (UniProt Q70CQ2)
Chain of USP34 (Q70CQ2 whole entry, the tested form may be a part): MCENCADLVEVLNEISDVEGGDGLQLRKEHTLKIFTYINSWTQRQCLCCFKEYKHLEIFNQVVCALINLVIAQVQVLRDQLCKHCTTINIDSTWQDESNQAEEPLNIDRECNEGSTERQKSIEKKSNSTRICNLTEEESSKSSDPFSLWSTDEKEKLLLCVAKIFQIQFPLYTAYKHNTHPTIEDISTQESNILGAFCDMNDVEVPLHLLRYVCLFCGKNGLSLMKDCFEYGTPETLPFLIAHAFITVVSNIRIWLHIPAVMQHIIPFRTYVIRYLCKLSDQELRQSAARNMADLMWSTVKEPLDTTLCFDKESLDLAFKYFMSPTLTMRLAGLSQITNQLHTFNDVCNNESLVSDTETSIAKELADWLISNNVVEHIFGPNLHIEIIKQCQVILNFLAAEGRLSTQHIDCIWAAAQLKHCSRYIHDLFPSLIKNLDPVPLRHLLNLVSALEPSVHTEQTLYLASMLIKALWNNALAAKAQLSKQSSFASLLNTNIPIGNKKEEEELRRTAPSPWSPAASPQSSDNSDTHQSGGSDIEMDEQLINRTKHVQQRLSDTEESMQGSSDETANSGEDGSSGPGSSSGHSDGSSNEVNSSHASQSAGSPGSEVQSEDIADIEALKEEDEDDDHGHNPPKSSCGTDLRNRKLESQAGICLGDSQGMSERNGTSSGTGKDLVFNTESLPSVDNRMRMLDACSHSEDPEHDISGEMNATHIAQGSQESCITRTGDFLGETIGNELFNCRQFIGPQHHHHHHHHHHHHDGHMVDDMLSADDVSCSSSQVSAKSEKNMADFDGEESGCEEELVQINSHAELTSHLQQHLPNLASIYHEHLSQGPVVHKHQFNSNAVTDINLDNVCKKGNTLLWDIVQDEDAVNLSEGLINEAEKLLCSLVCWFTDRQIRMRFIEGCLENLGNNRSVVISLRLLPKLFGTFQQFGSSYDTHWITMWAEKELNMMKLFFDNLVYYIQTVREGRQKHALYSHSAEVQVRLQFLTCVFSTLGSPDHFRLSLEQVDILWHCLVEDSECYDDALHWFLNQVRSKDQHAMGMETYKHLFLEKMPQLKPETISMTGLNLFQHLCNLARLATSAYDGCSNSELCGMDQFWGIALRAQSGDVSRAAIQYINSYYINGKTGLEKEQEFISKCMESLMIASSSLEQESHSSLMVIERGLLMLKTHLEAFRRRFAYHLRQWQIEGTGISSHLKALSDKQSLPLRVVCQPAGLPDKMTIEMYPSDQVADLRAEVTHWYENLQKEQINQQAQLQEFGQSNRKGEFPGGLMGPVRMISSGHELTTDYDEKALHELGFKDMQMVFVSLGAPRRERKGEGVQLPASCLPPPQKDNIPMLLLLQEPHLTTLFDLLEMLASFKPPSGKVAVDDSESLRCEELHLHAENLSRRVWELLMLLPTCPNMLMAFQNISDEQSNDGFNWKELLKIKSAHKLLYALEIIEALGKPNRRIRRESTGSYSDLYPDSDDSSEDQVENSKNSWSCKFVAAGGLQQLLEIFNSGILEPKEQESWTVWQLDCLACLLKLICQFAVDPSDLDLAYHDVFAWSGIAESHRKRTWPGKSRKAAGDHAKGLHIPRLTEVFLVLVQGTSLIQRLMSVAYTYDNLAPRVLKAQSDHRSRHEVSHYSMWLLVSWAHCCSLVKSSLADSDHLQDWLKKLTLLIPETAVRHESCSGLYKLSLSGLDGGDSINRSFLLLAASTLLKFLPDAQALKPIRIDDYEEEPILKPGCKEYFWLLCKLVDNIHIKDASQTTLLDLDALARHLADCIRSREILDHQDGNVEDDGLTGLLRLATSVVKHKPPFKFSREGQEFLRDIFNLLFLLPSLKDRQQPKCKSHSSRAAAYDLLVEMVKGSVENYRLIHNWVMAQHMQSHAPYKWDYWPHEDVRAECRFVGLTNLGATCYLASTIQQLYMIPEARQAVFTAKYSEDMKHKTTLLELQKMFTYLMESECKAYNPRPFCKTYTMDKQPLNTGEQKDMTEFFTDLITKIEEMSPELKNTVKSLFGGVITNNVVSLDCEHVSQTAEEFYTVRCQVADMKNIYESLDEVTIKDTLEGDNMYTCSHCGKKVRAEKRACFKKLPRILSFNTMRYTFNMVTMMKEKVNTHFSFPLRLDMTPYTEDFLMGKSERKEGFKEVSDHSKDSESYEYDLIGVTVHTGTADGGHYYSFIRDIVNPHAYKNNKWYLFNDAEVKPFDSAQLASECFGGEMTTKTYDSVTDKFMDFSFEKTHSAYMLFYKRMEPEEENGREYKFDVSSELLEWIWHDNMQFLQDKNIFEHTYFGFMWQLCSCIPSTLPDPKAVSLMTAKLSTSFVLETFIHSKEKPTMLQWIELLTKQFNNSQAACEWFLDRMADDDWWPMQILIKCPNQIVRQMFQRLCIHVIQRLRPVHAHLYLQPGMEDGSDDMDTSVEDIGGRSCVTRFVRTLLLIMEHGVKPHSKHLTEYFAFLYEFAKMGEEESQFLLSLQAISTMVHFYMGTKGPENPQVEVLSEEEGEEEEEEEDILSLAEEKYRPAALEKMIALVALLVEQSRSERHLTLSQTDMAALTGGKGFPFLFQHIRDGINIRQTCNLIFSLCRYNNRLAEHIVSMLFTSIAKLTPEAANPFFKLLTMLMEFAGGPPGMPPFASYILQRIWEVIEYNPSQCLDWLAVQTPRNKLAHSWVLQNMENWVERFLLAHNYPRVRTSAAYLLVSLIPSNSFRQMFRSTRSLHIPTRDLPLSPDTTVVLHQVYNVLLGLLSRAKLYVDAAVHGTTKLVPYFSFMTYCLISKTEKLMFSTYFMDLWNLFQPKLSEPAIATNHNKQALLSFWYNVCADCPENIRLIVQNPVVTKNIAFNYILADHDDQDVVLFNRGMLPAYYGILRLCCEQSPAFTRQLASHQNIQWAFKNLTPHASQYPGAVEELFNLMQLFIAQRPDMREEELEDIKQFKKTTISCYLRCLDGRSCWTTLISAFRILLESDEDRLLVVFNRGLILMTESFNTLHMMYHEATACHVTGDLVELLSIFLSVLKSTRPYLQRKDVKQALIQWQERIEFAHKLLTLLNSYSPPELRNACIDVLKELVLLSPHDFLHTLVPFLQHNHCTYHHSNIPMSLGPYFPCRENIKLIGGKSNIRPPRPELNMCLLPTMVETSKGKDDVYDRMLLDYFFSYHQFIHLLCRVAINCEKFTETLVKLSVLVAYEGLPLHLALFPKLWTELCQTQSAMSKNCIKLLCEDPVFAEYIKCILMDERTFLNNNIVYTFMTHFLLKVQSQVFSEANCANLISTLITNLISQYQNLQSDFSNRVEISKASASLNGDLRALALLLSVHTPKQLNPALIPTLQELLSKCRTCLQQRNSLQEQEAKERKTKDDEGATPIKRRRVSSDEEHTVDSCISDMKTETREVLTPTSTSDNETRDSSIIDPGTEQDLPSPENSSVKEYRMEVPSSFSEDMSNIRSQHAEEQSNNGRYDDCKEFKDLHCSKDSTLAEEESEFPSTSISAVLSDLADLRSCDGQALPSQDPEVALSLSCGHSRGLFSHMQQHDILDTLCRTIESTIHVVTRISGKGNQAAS
How it was run: (§1)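 The table lists average log2 ratios of fragment over vehicle, from an unpaired t-test on global-median-normalised Spectronaut label-free quantities. Proteins with ≥2 unique peptides were used. Samples were HEK293T lysate (495 µg) treated in triplicate with fragment at 200 µM or vehicle for 3 h, then with Biotin-Ahx-Ub-VS (0.5 µM final) for 1 h, with labelled DUBs NeutrAvidin-enriched and run by diaPASEF LC-MS/MS.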

USP36 = target: T1, USP36 (UniProt Q9P275)
T1 sequence (whole entry): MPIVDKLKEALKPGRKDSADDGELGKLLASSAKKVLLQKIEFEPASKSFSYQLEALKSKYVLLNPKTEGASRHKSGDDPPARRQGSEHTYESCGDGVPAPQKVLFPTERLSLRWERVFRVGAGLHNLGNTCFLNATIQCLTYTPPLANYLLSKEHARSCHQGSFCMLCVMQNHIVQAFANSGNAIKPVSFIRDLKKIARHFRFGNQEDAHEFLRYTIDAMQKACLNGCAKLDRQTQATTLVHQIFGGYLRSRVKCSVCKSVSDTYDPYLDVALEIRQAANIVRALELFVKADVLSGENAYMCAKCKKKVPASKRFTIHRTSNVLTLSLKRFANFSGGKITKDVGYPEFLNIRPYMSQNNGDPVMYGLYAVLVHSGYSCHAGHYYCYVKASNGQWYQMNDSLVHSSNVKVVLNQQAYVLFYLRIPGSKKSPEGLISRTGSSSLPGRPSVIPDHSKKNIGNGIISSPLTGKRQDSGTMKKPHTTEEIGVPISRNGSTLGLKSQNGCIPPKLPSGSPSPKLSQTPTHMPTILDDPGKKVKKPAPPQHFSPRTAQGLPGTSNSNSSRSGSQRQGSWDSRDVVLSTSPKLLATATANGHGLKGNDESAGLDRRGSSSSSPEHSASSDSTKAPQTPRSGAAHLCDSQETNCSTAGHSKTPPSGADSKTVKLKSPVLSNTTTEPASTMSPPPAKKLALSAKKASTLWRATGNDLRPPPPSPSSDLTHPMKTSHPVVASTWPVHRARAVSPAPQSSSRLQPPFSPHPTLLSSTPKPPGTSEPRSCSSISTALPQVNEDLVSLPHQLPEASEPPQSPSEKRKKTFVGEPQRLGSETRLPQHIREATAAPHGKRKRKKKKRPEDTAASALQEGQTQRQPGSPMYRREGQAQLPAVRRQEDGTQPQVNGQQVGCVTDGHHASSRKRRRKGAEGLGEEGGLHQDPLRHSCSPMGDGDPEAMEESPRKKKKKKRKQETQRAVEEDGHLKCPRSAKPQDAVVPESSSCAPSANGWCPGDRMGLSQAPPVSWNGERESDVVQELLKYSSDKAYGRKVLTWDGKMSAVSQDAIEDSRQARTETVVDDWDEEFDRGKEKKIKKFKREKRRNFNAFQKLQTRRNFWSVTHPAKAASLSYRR
How it was run: as §1

USP38 = target: T2, USP38 (UniProt Q8NB14)
T2 sequence (whole entry): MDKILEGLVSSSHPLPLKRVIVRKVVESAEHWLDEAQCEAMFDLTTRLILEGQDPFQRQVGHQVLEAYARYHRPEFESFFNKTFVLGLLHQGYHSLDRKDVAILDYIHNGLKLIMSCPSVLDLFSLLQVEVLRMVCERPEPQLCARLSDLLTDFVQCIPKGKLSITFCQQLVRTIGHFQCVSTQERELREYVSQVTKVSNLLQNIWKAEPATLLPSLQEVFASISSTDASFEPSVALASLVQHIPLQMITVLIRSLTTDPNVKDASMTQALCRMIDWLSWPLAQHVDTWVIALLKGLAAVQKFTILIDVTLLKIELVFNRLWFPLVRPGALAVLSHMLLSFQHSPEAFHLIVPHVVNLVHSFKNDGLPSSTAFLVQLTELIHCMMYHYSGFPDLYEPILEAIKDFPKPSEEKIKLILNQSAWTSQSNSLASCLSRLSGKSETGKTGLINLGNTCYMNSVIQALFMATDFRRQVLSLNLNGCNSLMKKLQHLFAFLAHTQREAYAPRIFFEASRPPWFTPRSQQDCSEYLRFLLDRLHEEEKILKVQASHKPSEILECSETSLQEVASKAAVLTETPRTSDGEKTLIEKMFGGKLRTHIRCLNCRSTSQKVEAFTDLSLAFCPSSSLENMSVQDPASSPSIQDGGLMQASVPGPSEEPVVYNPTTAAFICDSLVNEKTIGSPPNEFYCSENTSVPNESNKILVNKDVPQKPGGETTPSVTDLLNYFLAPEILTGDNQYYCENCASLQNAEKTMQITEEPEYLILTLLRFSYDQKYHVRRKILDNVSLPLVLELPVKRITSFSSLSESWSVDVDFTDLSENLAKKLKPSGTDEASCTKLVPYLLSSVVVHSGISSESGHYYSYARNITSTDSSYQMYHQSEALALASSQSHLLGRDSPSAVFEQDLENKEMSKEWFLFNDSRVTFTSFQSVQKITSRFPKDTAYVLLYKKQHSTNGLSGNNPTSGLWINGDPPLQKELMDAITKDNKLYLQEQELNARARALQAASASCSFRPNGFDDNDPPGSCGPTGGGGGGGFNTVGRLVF
How it was run: as §1

USP39 = target: T3, USP39 (UniProt Q53GS9)
T3 sequence (whole entry): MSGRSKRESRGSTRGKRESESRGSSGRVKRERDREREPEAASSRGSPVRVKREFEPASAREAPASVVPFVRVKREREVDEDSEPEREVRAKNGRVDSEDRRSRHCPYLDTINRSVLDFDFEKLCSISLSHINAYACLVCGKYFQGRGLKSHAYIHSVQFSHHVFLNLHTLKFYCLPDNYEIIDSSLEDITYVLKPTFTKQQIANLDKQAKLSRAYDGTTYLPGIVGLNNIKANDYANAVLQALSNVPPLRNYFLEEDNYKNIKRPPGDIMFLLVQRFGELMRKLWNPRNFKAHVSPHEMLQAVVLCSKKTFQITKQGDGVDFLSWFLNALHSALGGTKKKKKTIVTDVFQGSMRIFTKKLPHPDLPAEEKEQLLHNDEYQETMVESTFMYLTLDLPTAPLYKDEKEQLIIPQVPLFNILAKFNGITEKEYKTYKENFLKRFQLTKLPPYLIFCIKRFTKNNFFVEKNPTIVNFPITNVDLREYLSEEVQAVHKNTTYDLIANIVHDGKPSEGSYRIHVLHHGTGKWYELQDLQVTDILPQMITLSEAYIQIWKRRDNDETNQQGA
How it was run: as §1

USP4 = target: T4, USP4 (UniProt Q13107)
T4 sequence (whole entry): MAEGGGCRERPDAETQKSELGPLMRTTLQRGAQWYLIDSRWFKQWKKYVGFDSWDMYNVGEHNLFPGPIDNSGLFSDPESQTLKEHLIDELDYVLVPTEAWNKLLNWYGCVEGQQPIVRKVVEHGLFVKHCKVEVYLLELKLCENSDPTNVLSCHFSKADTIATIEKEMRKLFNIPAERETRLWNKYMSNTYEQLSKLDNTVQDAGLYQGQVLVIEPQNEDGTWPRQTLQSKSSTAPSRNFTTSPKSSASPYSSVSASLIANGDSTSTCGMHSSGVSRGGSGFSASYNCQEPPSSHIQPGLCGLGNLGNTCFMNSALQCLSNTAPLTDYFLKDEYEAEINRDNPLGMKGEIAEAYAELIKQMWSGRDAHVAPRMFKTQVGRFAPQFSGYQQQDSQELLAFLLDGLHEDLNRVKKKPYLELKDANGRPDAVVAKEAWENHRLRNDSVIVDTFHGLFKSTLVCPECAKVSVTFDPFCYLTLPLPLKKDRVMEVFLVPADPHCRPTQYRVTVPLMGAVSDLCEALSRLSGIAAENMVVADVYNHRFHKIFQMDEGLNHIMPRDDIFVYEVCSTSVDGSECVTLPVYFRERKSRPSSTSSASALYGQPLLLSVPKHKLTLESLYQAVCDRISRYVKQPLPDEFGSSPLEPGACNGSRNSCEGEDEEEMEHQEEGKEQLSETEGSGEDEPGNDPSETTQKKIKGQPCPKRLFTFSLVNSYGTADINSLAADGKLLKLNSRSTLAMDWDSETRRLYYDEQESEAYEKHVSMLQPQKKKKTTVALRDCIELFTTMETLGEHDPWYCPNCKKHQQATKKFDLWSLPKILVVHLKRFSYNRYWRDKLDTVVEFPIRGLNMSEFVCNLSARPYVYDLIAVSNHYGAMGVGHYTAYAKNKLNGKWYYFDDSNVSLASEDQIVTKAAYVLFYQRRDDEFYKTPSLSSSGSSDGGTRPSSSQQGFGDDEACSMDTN
How it was run: as §1

Measured: log2 ratio of Biotin-Ahx-Ub-VS probe labelling

O=C(CCl)Nc1cccc(NC(=O)c2ccccc2)c1
inactive: USP34 0.0355 | USP36 -0.11 | USP38 0.15 | USP39 0.0551 | USP4 0.199
